Data from PubChem BioAssay AID1159524 (National Center for Advancing Translational Sciences (NCATS), 2015).
Hit rate of the full screen: of about 410,000 compounds, about 5,100 (1.2%) were called active. Not shown: some 8% with an inconclusive outcome. Only a selection was taken, and actives are over-represented in it overall. Unmarked numbers belong to inactive results. Calls come from the whole dose curve; tested in HEK293T cells.
% is set by controls: 0 for no effect and ±100 for the full control effect; potency is the fitted concentration of half-maximal effect.

Assay: High Throughput Screening for Foot and Mouth Disease Virus Antivirals; note: read-out not given here; nearly all actives have a fitted effect of over 45% in size
Details: FMDV antiviral cell-based qHTS; series mostly up to 57.9 µM; activity change, negative = inhibition: at the top concentration
For COc1ccccc1CNc1nc2ccc(Cl)cc2n2cnnc12, the “activity change, negative = inhibition” value was 14.6%. For COc1ccc2[nH]cc(CCNCc3ccc(Br)cc3)c2c1, the “activity change, negative = inhibition” value was -2.27%. In the case of Cc1ccc(/C(=C/CN2CCCC2)c2ccccn2)cc1, the “activity change, negative = inhibition” value is reported as 1.29%. For CCN(CC)c1cc(NC2CCCCC2)c2c3c(onc13)-c1ccccc1C2=O, the “activity change, negative = inhibition” value was -25.1%. In the case of O=C(c1ccc2c(c1)N(Cc1ccccc1)C(=O)c1ccccc1S2(=O)=O)N1CCCC1, the “activity change, negative = inhibition” value is reported as 3.75%. In the case of O=C(CSc1nc2c(c(=O)[nH]1)CN(Cc1ccc3c(c1)OCO3)CC2)Nc1cc(F)ccc1F, the “activity change, negative = inhibition” value is reported as 6.05%. In the case of COc1ccccc1CC(=O)Nc1ccc(S(=O)(=O)N2CCCC2)cc1, the “activity change, negative = inhibition” value is reported as -6.62%. In the case of COc1ccc(-c2ccc(Nc3ccc(S(=O)(=O)N4CCCC4)cc3)nn2)cc1OC, the Potency is reported as 14.1 µM (active). For CCN(CC)S(=O)(=O)c1ccc2c(c1)N(CC(=O)NCC(C)c1ccccc1)C(=O)CO2 (stereo not given), the “activity change, negative = inhibition” value was -2.75%. For O=C1NC(=O)N(CCc2ccc(F)cc2)C(=O)/C1=C/C=C/c1ccccc1, the Potency was 10 µM (active). For COc1cccc(Cn2c(=O)c(C)nc3cnc(Oc4ccccc4)nc32)c1, the “activity change, negative = inhibition” value was -22.8%. In the case of Cc1c(Cl)cccc1NC(=O)c1noc2c1CCCC2, the “activity change, negative = inhibition” value is reported as 34.7%. For CCn1c2ccccc2c2nnc(SCC(=O)O)nc21, the “activity change, negative = inhibition” value was -12.5%. In the case of C=CC(C1=CC(=O)C=CC1=O)c1ccc(O)cc1 (stereo not given), the “activity change, negative = inhibition” value is reported as -1.66%. For c1ccc(Cc2nn3c(Cn4cnc5ccccc54)nnc3s2)cc1, the Potency was 14.1 µM (active). For NCCC(=O)c1ccccc1N, the “activity change, negative = inhibition” value was -2.35%. With C=CS(=O)c1sc(Cl)c(N2CCOCC2)c1[N+](=O)[O-] (stereo not given) the Potency was 28.2 µM (active). With CN(C)CCc1c[nH]c2ccc(Cn3cncn3)cc12 the “activity change, negative = inhibition” value was -0.17%. In the case of CC(=O)N1CCCc2cc(S(=O)(=O)N3CCC(C(=O)NC4CCCCC4)CC3)ccc21, the “activity change, negative = inhibition” value is reported as -3.68%. For O=C(NCC(c1ccc(Cl)cc1)N1CCOCC1)c1ccccc1F (stereo not given), the “activity change, negative = inhibition” value was -11%. For CC(C)c1nnc(NC(=O)COC(=O)/C=C/c2ccc([N+](=O)[O-])cc2)s1, the “activity change, negative = inhibition” value was -20.7%. With CCN(CC)c1ccc(NC(=O)CN2CCN(c3ccccn3)CC2)cc1 the “activity change, negative = inhibition” value was -7.32%. For CCOc1ccc(CNC(=O)c2cccc(Nc3nc4ccccc4n4nnnc34)c2)cc1OC, the Potency was 7.08 µM (active). For N[C@H](Cc1o[nH]c(=O)c1Cl)C(=O)O, the “activity change, negative = inhibition” value was -15.3%. For C/C=C/c1ccc(OCC(=O)OCC(=O)Nc2c(C)nn(-c3ccccc3)c2C)c(OC)c1, the “activity change, negative = inhibition” value was -22.7%. For CCCCC/C=C\C/C=C\CCCCCCCCCC(=O)O, the “activity change, negative = inhibition” value was -17.4% [at 6.7 µM]. For Cc1cccn2c(CNCC(C)Oc3cccnc3)c(C(=O)N3CCOCC3)nc12 (stereo not given), the Potency was 4.47 µM (active). With Cc1cccc(C(=O)OC(C)C(=O)NC2CCCc3ccccc32)c1O (stereo not given) the “activity change, negative = inhibition” value was 18.9%. With COc1ccc(CCNC(=O)c2ccc3c(c2)sc2nc(-c4ccc(C)cc4)cn23)cc1OC the “activity change, negative = inhibition” value was -8.99%. In the case of CC(c1cccnc1)N(CCN(C)C)C(=O)Nc1ccc(Cl)c(Cl)c1 (stereo not given), the “activity change, negative = inhibition” value is reported as -16.7%. For Cc1nnnn1/C(=C\c1ccccc1)C(=O)OCC(=O)N1CC2(C)CC1CC(C)(C)C2 (stereo not given), the Potency was 31.6 µM (active). In the case of CC(=O)OC1C2CCC3C1(CC(O)[C@@]1(O)[C@@H](CC(O)C1(C)C)[C@]3(C)O)C[C@@]2(C)O (stereo not given in full), the Potency is reported as “inactive”. For CN(C)C(=O)c1ccc(-c2cncnc2NC2CCNCC2)cc1, the “activity change, negative = inhibition” value was 0%. For COc1cc2c(cc1OC)CC1(CCCCC1)N=C2, the “activity change, negative = inhibition” value was 1.73%. In the case of O=C(c1cccc(F)c1)N1CCC2(CC1)CCN(c1ccccc1)CC2, the “activity change, negative = inhibition” value is reported as -23.1%. With CN(C)c1ncc2nc(-c3ccc(F)cc3)c(=O)n(Cc3ccc(F)cc3)c2n1 the “activity change, negative = inhibition” value was -0.807%. In the case of CCCN(CCC)CCCNC(=O)Cn1cc2c(n1)-c1c(oc(C(=O)N3CCCC3)c1C)CC2, the “activity change, negative = inhibition” value is reported as 5.84%. In the case of CC(=O)c1ccc(NC(=O)CCc2nc(-c3ccc(C)cc3)no2)cc1, the “activity change, negative = inhibition” value is reported as -17.7%. For Cc1cnc(CNc2ncncc2-c2ccccc2Cl)cn1, the “activity change, negative = inhibition” value was -16.2%. For Cc1cccc(N2CCN(C(=O)c3cc4c(=O)[nH]c5ccccc5c4n3C)CC2)c1C, the Potency was 31.6 µM (active). For CC(C)S(=O)(=O)c1oc(-c2ccc(F)cc2)nc1S(=O)(=O)c1ccc(F)cc1, the Potency was 31.6 µM (active). For COc1ccc(NC(=O)CN(C)C(=O)c2ccc(NC3CC3)c([N+](=O)[O-])c2)cc1, the “activity change, negative = inhibition” value was -6.5%. For CCC(=O)N1CCc2cc(CNS(=O)(=O)c3ccc(Br)s3)ccc21, the “activity change, negative = inhibition” value was 3.48%. In the case of COCCn1c(=O)c(CCc2ccccc2)nc2cncnc21, the “activity change, negative = inhibition” value is reported as 14.5%. For COCCn1c(=O)c(-c2cccs2)nc2cnc(N3CCN(C)CC3)nc21, the “activity change, negative = inhibition” value was -1.14%. With O=c1c(-c2cc(F)cc(F)c2)nc2cnc(Oc3ccccc3)nc2n1C[C@H]1CCCO1 the “activity change, negative = inhibition” value was -2.22%. With CCOc1ccc(NC(=O)CN(Cc2ccccc2)S(=O)(=O)c2ccc(Cl)cc2)cc1 the “activity change, negative = inhibition” value was 5.09%. With O=C(CSc1nc2cc3c(cc2c(=O)n1CCC1=CCCCC1)OCO3)NCc1ccco1 the “activity change, negative = inhibition” value was -21.5%. For CCCCCc1c(Cc2ccccc2)ncn1CCc1ccccc1OC, the Potency was 35.5 µM (active). With COCCn1c(=O)c(CCc2ccccc2)nc2cnc(N3CCNCC3)nc21 the “activity change, negative = inhibition” value was -12.9%. In the case of CN(C)C1CN(Cc2cn(Cc3ccccc3)nn2)S(=O)(=O)C1 (stereo not given), the “activity change, negative = inhibition” value is reported as -13.3%. With CCOC(=O)C1=C(c2ccccc2)Nc2ncnn2C1c1ccc(Cl)cc1 (stereo not given) the “activity change, negative = inhibition” value was -11.9%. With COc1ccccc1CNc1ccnc(-c2c(C)noc2C)n1 the “activity change, negative = inhibition” value was -20.1%. In the case of Cc1cccc2c3c(ccc12)C1=C(C(=O)C3=O)C(C)CO1 (stereo not given), the “activity change, negative = inhibition” value is reported as -20.6%. In the case of COc1ccccc1CNc1ncnc2ccc(-c3ccc4c(c3)OCO4)cc12, the “activity change, negative = inhibition” value is reported as -3.54%. In the case of CCN(CC(=O)NC1CCS(=O)(=O)C1)S(=O)(=O)c1ccccc1 (stereo not given), the “activity change, negative = inhibition” value is reported as -18.6%. In the case of O=C(CCl)Nc1ccc(Sc2ccc(NC(=O)CCl)cc2)cc1, the Potency is reported as 7.94 µM (active). For CCOc1cccc(=NC2CCCCC2)c2c(C)[nH]c(C)c12, the Potency was 28.2 µM (active). In the case of Nc1nc2c(ncn2[C@@H]2O[C@H](COP(=O)(O)OP(=O)(O)OP(=O)(O)O)[C@@H](O)C2O)c(=O)[nH]1 (stereo not given in full), the “activity change, negative = inhibition” value is reported as -4.64%. In the case of Cc1cc(C)c2oc(-c3cccc(NC(=O)c4cccc(F)c4)c3C)nc2c1, the “activity change, negative = inhibition” value is reported as -3.43%.
